Shown are actives, neighbours in structure and some others; about 3.5% of the full set was active somewhere.
TEAD-YAP inh: TEAD-YAP interaction inhibition. HEK-TIYL cells, TEAD-Gal4/YAP UAS-luciferase luminescence. inhibition, % at 9.12 µM. hit rate 1.4% among 640,000; in the data active = inhibition above about 32%;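 also: 0% = median of test compound wells and 100% = reference inhibitor wells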
FBW7 activator: activators of human E3 ligase FBW7. normalized activity (activation), % at 26.1 µM. AID 1259310. Q969H0. AlphaScreen FBW7–phospho-cyclin E peptide binding, activator screen. hit rate 0.13% among 650,000; in the data active = normalized activity above about 1.9%;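 also: purified mutant Fbw7 with reduced substrate affinity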
MITF primary: inhibitors of human MITF. hit rate 0.91% among 650,000. inhibition, % at 2.6 µM. AlphaScreen MITF homodimerization, bead proximity signal. O75030; in the data active = inhibition above about 50%;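 also: 0% = vehicle wells with protein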
Target sequence (O75030 whole entry, looked up): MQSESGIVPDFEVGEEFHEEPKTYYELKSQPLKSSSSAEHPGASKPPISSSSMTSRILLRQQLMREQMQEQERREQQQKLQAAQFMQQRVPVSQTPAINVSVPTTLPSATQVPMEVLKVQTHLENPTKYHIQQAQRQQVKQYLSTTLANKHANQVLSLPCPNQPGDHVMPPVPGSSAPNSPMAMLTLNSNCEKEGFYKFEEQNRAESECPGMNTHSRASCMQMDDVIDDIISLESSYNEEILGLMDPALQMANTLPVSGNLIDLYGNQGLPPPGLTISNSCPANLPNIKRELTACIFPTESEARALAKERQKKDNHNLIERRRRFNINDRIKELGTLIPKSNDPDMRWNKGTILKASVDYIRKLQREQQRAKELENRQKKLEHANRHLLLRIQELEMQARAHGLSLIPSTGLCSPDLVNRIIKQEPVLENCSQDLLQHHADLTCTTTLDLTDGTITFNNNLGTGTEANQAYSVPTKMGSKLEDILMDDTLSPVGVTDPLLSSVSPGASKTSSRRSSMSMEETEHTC
GPR151 ag: activators of human GPR151. PathHunter beta-arrestin GPR151 cells, luminescence. activation, % at 11.2 µM. hit rate 1% among 650,000; in the data active = activation above about 4.9%;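 also: 0% = median of compound wells and 100% = cells with positive control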
GPR151 conf act: confirmation of human GPR151 activators. shares compounds with GPR151 ag. GPR151 PathHunter beta-arrestin cells, luminescence, 90 min; % of EA-reagent control over plate median. activation, % at 11.2 µM. 6,700 tested, under 10 active. AID 1508609;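 active = mean percent activation across replicates above the confirmation screen cutoff of 4.91%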
GPR119 counter: activates human GPR119 in a GPR151 counter-screen; shares compounds with GPR151 ag; GPR119 PathHunter beta-arrestin cells, luminescence, 90 min; 0 = compound-well median, 100 = enzyme-acceptor control; activation, % at 11.2 µM; hit rate 0.3% among 6,700;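 active = mean percent activation in the counterscreen above 29.09%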;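 also: counterscreen on off-target GPR119 to flag nonselective hits from the GPR151 activator screen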
* marks the source's active call; other numbers are inactive results; . = not tested or not shown; ! = not confirmed by another sample.

SMILES	TEAD-YAP inh	FBW7 activator	MITF primary	GPR151 ag	GPR151 conf act	GPR119 counter
COc1cccc(C2C(C(C)=O)=C(C)Nc3ncnn32)c1OC (stereo not given)	-1.3	-0.1	-4.8	-2.4	.	.
Cc1cc(S(=O)(=O)NCc2ccsc2)ccc1F	-1.1	0.8	3.5	2.5	.	.
N#Cc1ccc(NC(=O)COC(=O)c2ccccn2)cc1	4.2	-1.0	9.1	0.9	.	.
O=C(Oc1ccc(I)cc1)c1ccc([N+](=O)[O-])cc1	0.9	0.1	9.2	6.1*	-0.9	-4.9
CCc1ccccc1NC(=O)Cn1cnc2c(sc3nc(C)cc(C)c32)c1=O	-1.0	-0.1	4.7	-1.2	.	.
COc1cc(Nc2nc(NC3CCN(Cc4ccccc4)CC3)c3ncn(C(C)C)c3n2)cc(OC)c1OC	2.0	-0.2	-2.0	-1.7	.	.
O=C(CSc1nc2ccccc2[nH]1)Nc1cccc(Cl)c1	-7.5	-0.1	3.5	5.1*	-0.4	-2.1
O=C(Nc1cccc(-c2nc3ccccc3s2)c1)C12CC3CC(CC(C3)C1)C2	-5.4	-0.2	-12.9	5.5*	0.6	-0.5
O=C(Nc1nc(-c2ccc(I)cc2)cs1)C1CC1	-40.9	0.0	12.8	5.9*	0.4	8.8
CCOC(=O)c1sc2nc(SCc3cc(F)cc4c3OCOC4)n(CCC3=CCCCC3)c(=O)c2c1C	2.8	0.1	2.5	0.5	.	.
Cc1cc(Cl)ccc1OCC(=O)Nc1ccc(Br)cn1	-14.3	0.1	1.9	1.1	.	.
COc1cc(C2c3c(oc4ccc(F)cc4c3=O)C(=O)N2c2nccs2)ccc1O (stereo not given)	7.6	0.2	8.8	6.2*	-0.7	4.0
CCOC(=O)c1c(NC(=O)c2ccc(C(F)(F)F)cc2)sc2c1CCCC2	-1.6	0.2	3.8	-0.6	.	.
O=C(CSc1nc2ncccc2[nH]1)Nc1ccc(Cl)c(F)c1	1.7	0.2	-2.4	-0.2	.	.
COc1cccc(OCC(O)CNC(=O)CN2Cc3ccccc3OC(C)C2)c1 (stereo not given)	7.5	0.1	0.1	-0.3	.	.
Cn1c2ccccc2c2nnc(SCC(=O)c3ccccc3)nc21	1.0	-0.3	-17.0	5.5*	-0.2	-2.6
CC(=O)c1c(C)[nH]c(C(=O)OCC(=O)Nc2ccc(C)c(Cl)c2)c1C	9.1	-0.1	4.2	1.6	.	.
C=C(C)c1cccc(C(C)(C)NC(=O)Nc2ccccc2F)c1	18.4	0.3	15.1	9.5*	0.3	-8.2
O=C1CCCN1CCn1cnc2c(NCc3cccnc3)nc(N3CCN(c4ccccn4)CC3)nc21	1.4	0.0	2.5	2.7	.	.
COc1ccccc1-c1nc2s/c(=C\c3cccc([N+](=O)[O-])c3)c(=O)n2n1	4.5	0.0	2.3	7.8*	0.4	1.2
COCc1nnn(-c2nonc2N)c1C(=O)NNC(=O)c1ccccc1Br	9.4	0.2	6.1	10.0*	1.0	8.4
CCc1c(C)nc2ncnn2c1N1CCC(C(=O)Nc2ccc(C)cc2)CC1	11.8	-0.1	8.7	-0.7	.	.
Cc1nccn1CCNC(=O)c1ccc(F)c(F)c1	7.6	0.1	-5.0	9.9*	-0.4	-9.4
COCCOC(=O)C1=C(C)NC(C)=C(C(=O)OCCOC)C1c1ccc(-c2ccc(Cl)cc2)o1	-16.5	0.0	10.4	-0.5	.	.
O=C1OC(c2ccc(Cl)cc2Cl)=N/C1=C\c1cccc(Cl)c1Cl	-11.2	0.1	-3.6	8.0*	-0.1	8.2
SMILES	TEAD-YAP inh	FBW7 activator	MITF primary	GPR151 ag	GPR151 conf act	GPR119 counter
c1ccc(Nc2ncnc3nc(N4CCc5ccccc5C4)[nH]c23)cc1	-3.7	-0.2	6.5	6.0*	-0.4	0.8
CC(C)(C)N(Cc1ccccc1)C(=O)Cn1cnc2cc([N+](=O)[O-])ccc2c1=O	0.4	-0.2	-8.8	0.9	.	.
O=C(CN1CCN(CC(=O)Nc2ccccc2F)CC1)Nc1cccc(F)c1	10.3	0.6	13.1	6.2*	1.0	2.6
Cc1ccc(C(=O)N2CCN(Cc3ccc4c(c3)OCO4)CC2)cc1	3.1	-0.1	7.8	-0.5	.	.
CC1(C)CC(=O)C(C(C2=C(O)CC(C)(C)CC2=O)c2ccccc2O)C(=O)C1 (stereo not given)	-4.2	0.4	8.5	0.0	.	.
COc1cc(NC(=O)CSC2=C(C#N)C(c3ccccc3)C(C(=O)Nc3ccc(Cl)cc3)=C(C)N2)c(OC)cc1Cl (stereo not given)	2.8	-0.1	-3.1	0.5	.	.
CCOC(=O)c1ccccc1SC1CC(=O)N(c2ccccc2)C1=O (stereo not given)	-11.9	-0.1	-8.6	0.5	.	.
CSc1ccc(C(=O)NCC2Cc3cc(Cl)cc(-c4ncccn4)c3O2)cc1 (stereo not given)	4.9	0.1	2.1	0.0	.	.
COc1ccc(-n2c(C)c(C(=O)O)c3cc(OC)c4ccccc4c32)cc1	15.7	-0.1	2.9	4.9*	0.3	5.4
CC(=O)Nc1cc(C)nn1-c1nc2ccccc2[nH]1	16.3	0.0	5.2	1.9	.	.
COc1ccc(-c2nnc3sc(NC(=O)c4ccccc4C)nn23)cc1	-2.0	0.1	-4.7	2.1	.	.
CCCCCCCC1=NN2C(=N)/C(=C/c3ccc(N(C)C)cc3)C(=O)N=C2S1	-3.0	-0.1	17.0	5.7*	0.4	11.9
CCc1ccccc1OC[C@@H](O)CNC1CCCc2ccccc21 (stereo not given in full)	.	-0.1	12.9	0.7	.	.
O=C(CSc1nc2sc3c(c2c(=O)n1-c1ccccc1)CCCC3)c1ccccc1OC(F)F	1.3	0.3	12.2	-1.0	.	.
CN(C)CCCOc1ccc2c(c1)CC(C(=O)Nc1ccc(-c3cn[nH]c3)cc1)CO2 (stereo not given)	25.6	0.2	-1.6	-0.8	.	.
CCN1CCN(c2ncnc3sc(C(=O)Nc4cnc5ccccc5c4)c(C)c23)CC1	-18.1	-0.1	9.4	5.3*	0.0	11.9
Cc1sc(NC(=S)Nc2ccccc2)c(C(N)=O)c1C	-4.0	-0.1	-3.8	1.3	.	.
OC(c1cccnc1)c1ccc2c(c1)CN(Cc1cccc(Cl)c1)CCO2 (stereo not given)	-9.8	0.0	1.1	40.8*	0.9	-2.8
Cc1cccc(-c2cc(C(=O)N3CCN(C)CC3)c3ccccc3n2)c1	8.5	0.2	11.7	5.7*	0.4	8.0
N#Cc1ccc(NC(=O)c2cc([N+](=O)[O-])ccc2Sc2nnnn2-c2ccccc2)cc1	-7.9	0.1	-5.8	2.9	.	.
O=C(NCCC(c1ccccc1)c1ccccc1)c1cc2c(=O)n3ccccc3nc2s1	-11.2	0.0	2.9	-0.6	.	.
Cn1nccc1Nc1cc(C(=O)NCCOc2ccccc2)c2ccccc2n1	2.5	0.3	13.6	5.3*	-1.4	-12.8
